High-throughput results deposited in PubChem by several laboratories.
Most compounds without a hit are left out; they make up all but 4.6% or so of the library.
TIM10 inh – growth inhibitors of isogenic TIM10 control yeast, primary screen, counter-screen for tim10-1 yeast inhibitor project, luminescence, uHTS; inhibition, % at 10 µM; 330,000 compounds, 1.4% hits; AID 463195, 2010; S. cerevisiae TIM10 strain growth, BacTiter-Glo luminescence, 24 h;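 active means inhibition of 40% or more at the single tested concentration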;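 further: wild-type TIM10 isogenic control strain grown at permissive 25 °C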
tim23-1 inh – growth inhibitors of tim23-1 mutant yeast, primary screen, luminescence, uHTS | S. cerevisiae tim23-1 growth, BacTiter-Glo luminescence, 24 h | inhibition, % at 20 µM | 330,000 compounds, 1.3% hits;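 active means growth inhibition of the mutant yeast at or above 50%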;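 further: temperature-sensitive mutant grown at 25 °C; plate controls were DMSO-treated mutant yeast for no effect and medium wells lacking yeast for full effect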
tim10-1 inh – growth inhibitors of tim10-1 mutant yeast, primary screen, luminescence, uHTS | S. cerevisiae tim10-1 ts strain growth, BacTiter-Glo, 24 h | inhibition, % at 20 µM | 330,000 compounds, 2.2% hits;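 active means inhibition of at least 40%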;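 further: mutant grown at 25 °C; 0% = DMSO wells with yeast and 100% = wells holding no yeast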
NLRP3 yeast inh – NALP3 inflammasome inhibitors in reconstituted yeast, primary screen, luminescence, uHTS | Yeast reconstituted NLRP3/ASC/caspase-1, beta-gal luminescence, 24 h | inhibition, % at 10 µM | 330,000 compounds, 0.39% hits | AID 2825, 2010;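 active means inhibition of 50% or more; inactive means inhibition below 50%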;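 further: plate controls were induced DMSO wells for no effect and uninduced yeast grown without galactose for full effect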
SKKanGAS inh – S. pyogenes SKKanGAS growth inhibitors in kanamycin, primary screen, streptokinase expression inhibitor project, SKKanGAS strain, BacTiter-Glo luminescence | 300,000 compounds, 1.3% hits | AID 1662, 2009 | inhibition, % at 7.5 µM | 6 h;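 active means mean replicate score, as percent of positive control median, at least 50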;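 further: strain carries kanamycin resistance gene driven by streptokinase promoter and grows in 40 µg/ml kanamycin; loss of luminescence reflects streptokinase promoter inhibition or plain growth inhibition; 0% = median of DMSO wells and 100% = positive control at its reference dose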
tim10-1 confirm – growth inhibitors of tim10-1 mutant yeast, confirmation, single concentration, luminescence, S. cerevisiae. S. cerevisiae tim10-1 ts strain growth, BacTiter-Glo, 24 h. 7,400 compounds, 56% hits. inhibition, % at 20 µM. shares compounds with tim10-1 inh;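 active means inhibition of yeast growth at or above a set limit in either of two repeat tests at 20 µM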;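 further: tim10-1 mutant grown at permissive 25 °C to find synthetic lethal compounds; 0% = DMSO yeast wells and 100% = medium wells without yeast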
tim10 confirm – growth inhibitors of wild-type TIM10 yeast, confirmation, counter-screen for tim10-1 synthetic lethality project, single concentration, luminescence, S. cerevisiae; shares compounds with TIM10 inh; 4,600 compounds, 63% hits; AID 463215, 2010; inhibition, % at 10 µM; S. cerevisiae tim10 strain growth, BacTiter-Glo luminescence, 24 h;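 active means inhibition of yeast growth at or above a set limit in either of two replicates at 10 µM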;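 further: this counterscreen used the strain with wild-type TIM10; 0% = yeast with DMSO and 100% = medium wells lacking yeast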
tim23-1 confirm – tim23-1 mutant yeast growth inhibitors, confirmation, luminescence, single concentration | shares compounds with tim23-1 inh | S. cerevisiae tim23-1 growth, BacTiter-Glo luminescence, 24 h | inhibition, % at 20 µM | 4,400 compounds, 83% hits | AID 463218, 2010;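 active means inhibition above about 39% in either of two replicate wells at 20 µM, limit read from the data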;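 further: temperature-sensitive tim23-1 mutant grown at 25 °C; 0% = DMSO wells with yeast and 100% = medium wells without yeast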
Starred values were filed as active, the others as inactive; . = no result given.

SMILES | TIM10 inh | tim23-1 inh | tim10-1 inh | NLRP3 yeast inh | SKKanGAS inh | tim10-1 confirm | tim23-1 confirm | others
O=C(COC(=O)COc1ccccc1[N+](=O)[O-])NCc1ccc2c(c1)OCO2 | -8 | 5 | 18 | -2 | . | . | .
COc1ccc(CNC(=S)N/N=C(/C)c2ccccc2)cc1 | 33 | 34 | 35 | 39 | -3 | . | .
CC1(C)Cc2c(cnn2-c2ccccc2)C(NC(=O)CCCN2CCCCC2=O)C1 (centres undefined) | 13 | 2 | -9 | 9 | 2 | . | .
O=[N+]([O-])c1ccc(NC(=S)N2CCc3ccccc32)cc1 | 35 | 54* | 49* | 31 | . | 42* | 49*
Oc1c(Cl)cc(Cl)cc1/C=N/NC(=S)NC1CC2C=CC1C2 (centres undefined) | 36 | 57* | 48* | 13 | 111* | 50* | 72*
C[C@@H]1C(=O)OC[C@H]1NC(=O)OCc1ccccc1 | 0 | -9 | -20 | 13 | 2 | . | .
O=C(Nc1ncc(Cc2ccccc2)s1)c1cccs1 | 52* | 72* | 51* | 40 | 66* | 50* | 52* | tim10 confirm=61*
Cc1ccnc(Cc2ccccc2)n1 | 0 | 17 | 19 | 12 | 0 | . | .
Cc1ccc(C)c2sc(N3CCN(C(=O)c4ccc([N+](=O)[O-])o4)CC3)nc12 | -102 | 73* | 70* | 35 | 65* | 60* | 7
Cc1nn(-c2ccccc2)c(C)c1C(=O)OCC(=O)NC12CC3CC(CC(C3)C1)C2 | 54* | 62* | 43* | -4 | 8 | 49* | 54* | tim10 confirm=34*
CCC(=O)NC(c1ccc(OC)cc1)c1cc(Cl)c2cccnc2c1O (centres undefined) | 37 | 37 | 20 | 14 | 40 | . | .
Cc1ccccc1C(=O)N1CCC(C(=O)Nc2ccccn2)CC1 | 4 | -1 | 13 | 3 | 2 | . | .
CCOc1ccccc1NC(=O)NC1(C(=O)NCc2cccnc2)CCCCC1 | 12 | 1 | 0 | 17 | 4 | . | .
O=C1c2ccccc2C(=O)C2OC12 (centres undefined) | 34 | 79* | 59* | -25 | 21 | 38* | 74*
COC(=O)C(CC(=O)c1ccc(Br)cc1)n1cccn1 (centres undefined) | -12 | 0 | -10 | 15 | 3 | . | .
Cc1ccc(OCc2ccc(Br)cc2)c([N+](=O)[O-])n1 | 21 | 45 | 25 | 15 | -1 | . | .
Cn1cnc2c1c(=O)n(Cc1ccc(Cl)cc1Cl)c(=O)n2C | -9 | 24 | -7 | 21 | 10 | . | .
Cc1cccc(OCC(=O)O/N=C(\N)Cc2ccc(Cl)cc2)c1 | 72* | 75* | 57* | 27 | 11 | 40* | 70* | tim10 confirm=84*
CCCCS(=O)(=O)/C=C\C=C/S(=O)(=O)CCCC | 59* | 43 | 70* | 5 | -3 | 42* | . | tim10 confirm=61*
O=C1CN(c2ccccc2)C(=S)N1c1ccccc1 | 4 | 42 | 18 | 13 | -5 | . | .
COc1ccc(C(=O)/C=C/C(=O)N(CC(=O)NC2CCCCC2)CC2CCCO2)c(O)c1 (centres undefined) | 49* | 51* | 46* | 10 | -36 | 56* | 60* | tim10 confirm=52*
O=C(O)c1cccc(N/N=C/c2cc(Br)cc(Br)c2O)c1 | 26 | 78* | 49* | -1 | -14 | 42* | 74*
O=C(/C=C/c1ccc(F)cc1)c1ccccc1Br | 44* | 62* | 47* | 15 | 8 | 64* | 58* | tim10 confirm=64*
Cc1sc(NC(=O)c2ccco2)c(CN2CCN(c3ccccn3)CC2)c1C | 27 | 59* | 48* | 3 | 20 | 32* | 55*
